Data published in ChEMBL document CHEMBL3433997, “St. Jude Leishmania screening dataset” (2016).

Assays:
Assay type in all cases: functional
[1] = molecular target: Solute carrier family 2, facilitated glucose transporter member 1 (Homo sapiens) (UniProt P11166); assay: ST_JUDE_LEISH: Cytotoxicity at 2uM final concentration against transgenic Leishmania Mexicana promastigotes LmGLUT1 that are glucose transport deficient and complemented with the human glucose transporter GLUT1. Activity is measured by DNA content using SYBR green in vitro
[2] = molecular target: Hexose transporter 1 (Plasmodium falciparum) (UniProt O97467); assay: ST_JUDE_LEISH: Cytotoxicity at 2uM final concentration against transgenic Leishmania Mexicana promastigotes LmPfHT that are glucose transport deficient and complemented with the Plasmodium falciparum hexose transporter. Activity is measured by DNA content using SYBR green in vitro
[3] = molecular target: Glucose transporter (Leishmania mexicana) (UniProt O61059); assay: ST_JUDE_LEISH: Cytotoxicity at 2uM final concentration against transgenic Leishmania Mexicana promastigotes LmGT2 that are glucose transport deficient and complemented with the L. Mexicana glucose transporter 2. Activity is measured by DNA content using SYBR green in vitro

Chain of Solute carrier family 2, facilitated glucose transporter member 1 (Homo sapiens) (P11166 whole entry): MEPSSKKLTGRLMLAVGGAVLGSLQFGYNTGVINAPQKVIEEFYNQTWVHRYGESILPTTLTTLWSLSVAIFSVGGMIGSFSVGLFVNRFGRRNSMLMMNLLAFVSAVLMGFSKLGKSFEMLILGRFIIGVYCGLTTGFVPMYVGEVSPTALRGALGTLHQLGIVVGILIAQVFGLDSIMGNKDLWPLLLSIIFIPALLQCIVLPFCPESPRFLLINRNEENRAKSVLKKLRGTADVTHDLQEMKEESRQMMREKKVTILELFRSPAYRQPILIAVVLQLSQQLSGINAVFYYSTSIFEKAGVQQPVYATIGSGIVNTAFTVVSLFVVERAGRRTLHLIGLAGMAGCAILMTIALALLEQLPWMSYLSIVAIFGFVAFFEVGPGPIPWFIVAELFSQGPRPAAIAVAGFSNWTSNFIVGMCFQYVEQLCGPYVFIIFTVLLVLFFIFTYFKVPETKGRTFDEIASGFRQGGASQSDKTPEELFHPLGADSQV

SMILES | inhibition [1] [%] | inhibition [2] [%] | inhibition [3] [%]
CCc1cc(NC2CCN(C)CC2)nc(Nc2ccc(C)cc2)n1 | 7.94 | 4.93 | -1.22
Clc1ccc2nc(-c3cccnc3)[nH]c2c1 | 6.05 | 8.47 | 6.56
c1ccc(-c2cccc(-c3ccccn3)n2)nc1 | 3.92 | 2.46 | 2.49
CCCNC[C@@H](O)[C@H](Cc1ccccc1)NC(=O)c1cc(NCC)cc(N2CCCCS2(=O)=O)c1 | 1.97 | 2.32 | 2.85
CS(=O)(=O)c1ccc(CCNCc2ccc(-c3cccc(-c4nc5ccccc5[nH]4)c3)cc2)cc1 | 1.41 | 0.65 | -0.73
Nc1c2ccccc2nc2cc(Cl)ccc12 | 3.29 | 1.91 | 1.91
Cc1cc(N)c2cc(NC(=O)/C=C/c3ccccc3)ccc2n1 | -0.18 | 0.45 | -0.79
O=C(C=Cc1ccc(Cl)c(Cl)c1)NCCCCCN1CCCC(CCCNC(=O)c2cccs2)C1 (stereo not drawn) | 6.06 | 3.58 | 5.16
COc1ccc2c(NN=CC=Cc3ccccc3)ccnc2c1 | 9.5 | 6.81 | 11.6
CC(C)(C)c1ccccc1OCCCON1C(=N)N=C(N)NC1(C)C | 38 | 59.3 | 37.1
CCN1CCC(N(Cc2ccc(-c3ccc(C(F)(F)F)cc3)cc2)C(=O)Cn2c(SCc3cccc(F)c3F)cc(=O)c3ccccc32)C1 (stereo not drawn) | 0.27 | -0.31 | -0.18
COc1cc(C=C(C2=NC(=O)CS2)c2nc3cccnc3n2C)ccc1O | 5.2 | 5.56 | 4.82
Cc1ccc(CN2CCN(c3cc4c(cc3Cl)CCN4C(=O)Cc3ccc(NC(=O)c4ccc(C(F)(F)F)cc4)cc3)CC2)cc1 | 6.58 | 5.46 | 1.59
c1ccc(CNc2nc(NCCc3c[nH]cn3)nc(N3CCCC4CCCCC43)n2)cc1 (stereo not drawn) | -1.84 | -0.22 | -1.46
CC(C)CNCc1cccc(-c2cccc(CN(CCCN3CCN(C)CC3)C(=O)/C=C/c3ccccc3)c2)c1 | -1.06 | -1.23 | -4.91
c1ccc2[nH]c(Nc3ccc(Nc4nc5ccccc5[nH]4)cc3)nc2c1 | 0.45 | 0.37 | 0.51
O=C(NC1CCN(CC2(c3ccc(Cl)cc3)CCCCC2)CC1)c1cc[nH]n1 | 3.86 | 2.9 | 3.61
CCOCCCn1c(=N)c(C(=O)NC(C)c2ccccc2)cc2c(=O)n3cccc(C)c3nc21 (stereo not drawn) | 7.84 | 6.01 | 3.81

SMILES | inhibition [1] [%] | inhibition [2] [%] | inhibition [3] [%]
CNC(=O)c1ccccc1Nc1cc(Nc2cc(OC)ccn2)ncc1Cl | 5.77 | 7.66 | 6.6
CO/C(=C\C=C\c1cc2cc(Cl)c(Cl)cc2[nH]1)C(=O)NCCCN1CCN(c2cccc(O)c2)CC1 | 10.4 | 11.7 | 11.8
Cc1cccc2nc(-c3ccc(-c4cccc(CNCCN5CCNCC5)c4)cc3)[nH]c12 | 9.94 | 8.32 | 9.01
Nc1c2c(nc3ccc(Oc4ccc(Br)cc4Br)cc13)CCCC2 | 81.2 | 84.6 | 57.4
CN(C)CCOc1ccc(/C(=C(/CCCn2ccnc2)c2ccccc2)c2ccc(O)cc2)cc1 | 4.25 | 6.01 | 5.69
CCCc1cc(Cc2cnc(N)nc2N)cc(CCC)c1OC | 4.11 | 1.27 | -2.49
O=C(Nc1cccc(CN2CCN(C(=O)c3cccs3)CC2)c1)c1cccs1 | 2.53 | 2.59 | 2.26
O=C(Nc1ccc(OC2CCN(Cc3ccsc3)C2)c(Cl)c1)c1cccs1 (stereo not drawn) | 2.98 | 3.61 | 2.52
CCCCNC[C@@H](O)[C@H](Cc1ccccc1)NC(=O)c1cc(NCC)cc(N2CCCCS2(=O)=O)c1 | 4.19 | 2.9 | 3.45
O=S(=O)(NCCN1CCCC1)c1ccc(-c2cccc(CNCCc3cccs3)c2)cc1 | 5.24 | 5.07 | 3.91
COc1ccc(/C=C/C(=O)N2CCc3cc4nccc(N5CCN6CCC[C@H]6C5)c4cc32)cc1 | 3.43 | 4.78 | 4.53
CCC(NC(=O)c1ccccc1NC(=O)c1ccc(C)cc1)C(=O)OC (stereo not drawn) | -0.5 | 0.91 | 0.97
Cc1cccc(C(=O)N2CCN(Cc3cccc(NC(=O)c4ccco4)c3)CC2)c1 | -1.31 | 1.48 | 1.47
O=C(NC1CCN(Cc2ccccc2)CC1)c1csc2nc(-c3ccc(Cl)cc3)cn12 | 4.09 | 2.67 | 2.02
O=C(Nc1ccc2c(c1)OCO2)c1cc(-c2cccnc2)cnc1NCc1ccc2c(c1)OCO2 | 0.99 | 0.19 | 2.1
Cc1cc(N[C@@H](Cc2ccccc2)C(=O)NCCOc2ccccc2)nc(NCCc2ccccc2)n1 | 6.59 | 5.86 | 3.92
CC(C)NCc1ccc(-c2cccc(-c3nc4cc(F)ccc4[nH]3)c2)cc1 | -1.78 | 0.53 | -0.69
COc1ccc(C2CC(=O)C3=C(C2)NC(C)=C(C(=O)OC(C)C)C3c2c(F)cccc2Cl)cc1OC (stereo not drawn) | 2.24 | 0.57 | 0.75
